Measured values from PubChem BioAssay (NCI).
Values joined by “and” are separate entries in the source; they are usually repeats but may differ in a detail not shown here. Equal entries are not always repeated. The panel holds about 79,000 compounds, 15% with a hit somewhere; the sample as a whole holds those more often. Some structures have more than one record in an assay (separate samples or runs), and their calls can disagree. Active and inactive are the calls of the source. Cut-off read from the data, not from the text of the source: active = growth inhibition above about 70%; inactive = the rest.

Legend:
[1] = NCI Yeast Anticancer Drug Screen. Data for the rad50 strain (AID 155);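 note: 0% = growth of vehicle-only cultures of the same strain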; conditions: S. cerevisiae rad50 strain growth inhibition; at 50.0 µM; stronger effect = higher value
In short: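 Compounds were tested on a yeast strain with an engineered DNA damage repair alteration; the reported value is growth inhibition normalised to vehicle treatment.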

[2] = NCI Yeast Anticancer Drug Screen. Data for the mec2-1 strain (AID 157); conditions: S. cerevisiae mec2-1 strain, at 50.0 µM, stronger effect = higher value
In short: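 Each compound was tested on mec2-1 yeast, a strain altered in DNA damage repair or cell cycle control. Growth inhibition is reported relative to vehicle.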

[3] = NCI Yeast Anticancer Drug Screen. Data for the sgs1 mgt1 strain (AID 161);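 note: 0% = growth of cultures given vehicle only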; conditions: S. cerevisiae sgs1 mgt1 strain, at 50.0 µM, stronger effect = higher value
In short: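 Read-out: growth inhibition vs vehicle controls. Cells: mutant yeast strain deficient in DNA damage repair.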

[4] = NCI Yeast Anticancer Drug Screen. Data for the cln2 rad14 strain (AID 165);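 note: 0% = growth equal to vehicle treated cultures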; conditions: S. cerevisiae cln2 rad14 strain, at 50.0 µM, stronger effect = higher value
In short: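 Test compounds were added to cln2 rad14 yeast cultures; inhibition of growth was then determined by comparison with vehicle treatment.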

[5] = NCI Yeast Anticancer Drug Screen. Data for the bub3 strain (AID 167); conditions: S. cerevisiae bub3 mutant strain, at 50.0 µM, stronger effect = higher value
In short: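 Growth of a checkpoint-deficient yeast mutant is measured after compound exposure. Values represent inhibition relative to vehicle.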

[6] = NCI Yeast Anticancer Drug Screen. Data for the mlh1 rad18 strain (AID 175); conditions: S. cerevisiae mlh1 rad18 strain growth inhibition; at 50.0 µM; stronger effect = higher value
In short: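 Inhibition values reflect reduced growth of mutant yeast versus vehicle-treated controls following compound exposure; the mutations affect DNA damage repair.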

Row | SMILES | growth inhibition [1] | growth inhibition [2] | growth inhibition [3] | growth inhibition [4] | growth inhibition [5] | growth inhibition [6]
1 | N#CC1C(=O)c2ccccc2C1=O | -1.4% (inactive) | 4.15% (inactive) | 1.6% (inactive) | -3.35% (inactive) | 12.8% (inactive) | -1.85% (inactive)
2 | CN1CCc2cc3c(cc2C1)OCO3 | -22.9% (inactive) and -14.8% (inactive) | 2.5% (inactive) and -16.9% (inactive) | -12.9% (inactive) and 8.55% (inactive) | -22.6% (inactive) and 7.65% (inactive) | -5.85% (inactive) and 2.45% (inactive) | -17.9% (inactive) and 28.6% (inactive)
3 | C=C(C)[C@H]1CN[C@H](C(=O)O)[C@H]1CC(=O)O | -5.6% (inactive) | -5% (inactive) | -6.15% (inactive) | -19.9% (inactive) | -6.5% (inactive) | 5.05% (inactive)
4 | COc1cc(C(CC(C)=O)c2cc3c(cc2OC(C)=O)OCO3)cc(OC)c1OC (stereo not given) | 18.8% (inactive) | 4.4% (inactive) | -0.9% (inactive) | -9.1% (inactive) | 10.8% (inactive) | 21.9% (inactive)
5 | O=[N+]([O-])c1cccc(/C=C/c2ccc(S(=O)(=O)F)cc2)c1 | 97.5% (active) | 93.8% (active) | 96.8% (active) | 93.8% (active) | 97.2% (active) | 97.3% (active)
6 | CCOC(=O)CC(=O)C(F)(F)F.CCOC(=O)CC(=O)C(F)(F)F.[Ni] | -21% (inactive) | 14.4% (inactive) | -12.2% (inactive) | 24.4% (inactive) | 12.6% (inactive) | -0.95% (inactive)
7 | CC1CCC2[S][Sn]3([NH]C2C1)[NH]C1CC(C)CCC1[S]3 (stereo not given) | 97% (active) | 96.5% (active) | 99.1% (active) | 95.8% (active) | 98.2% (active) | 96.5% (active)
8 | C[C@]12CCC(=O)C=C1CC[C@H]1[C@@H]3CCC(=O)[C@@]3(C)CC[C@@]12F | -2.35% (inactive) | -6.1% (inactive) | 2.25% (inactive) | -31.8% (inactive) | -3.7% (inactive) | -5.75% (inactive)
9 | O=C1C=CC(=Nc2cc(Cl)c(O)c(Cl)c2)C=C1 | 26.6% (inactive) | 42.5% (inactive) | 32.5% (inactive) | 20.1% (inactive) | 31.1% (inactive) | 42.8% (inactive)
10 | CC(C)CCC[C@@H](C)[C@H]1CC[C@H]2[C@@H]3CC=C4C[C@@H](OC(=O)F)CC[C@]4(C)[C@H]3CC[C@]12C | 19.9% (inactive) | 20.6% (inactive) | 42.5% (inactive) | 35.9% (inactive) | 26.9% (inactive) | 33.7% (inactive)
11 | CN(C)C(=O)Sc1ccc(S(=O)(=O)F)c(Cl)c1Cl | 26.4% (inactive) | 13.3% (inactive) | 31.1% (inactive) | 21.9% (inactive) | 3.25% (inactive) | 24.6% (inactive)
12 | CCOC(=O)C(C)(C)C(OP(=S)(OCC)OCC)=C(C)C | 4.6% (inactive) | 12.4% (inactive) | 12.7% (inactive) | 23.8% (inactive) | 18% (inactive) | 7.15% (inactive)
13 | COc1cc2c(cc1OC)C13CCN4CC5=CCOC6CC(=O)N2C1C6C5CC43 (stereo not given) | -13% (inactive) and 7.35% (inactive) | -43.9% (inactive) and -36.3% (inactive) | -20.9% (inactive) | 4% (inactive) | -8.6% (inactive) | -0.6% (inactive) and -1.65% (inactive)
14 | CN(C)CCc1ccc(Cl)cc1Cl | 11.1% (inactive) | 14.3% (inactive) | -2.5% (inactive) | 6.6% (inactive) | 3.75% (inactive) | 22.4% (inactive)
15 | CC(=O)OC1[C@H](n2ccnc2)C[C@H]2[C@@H]3CC=C4CC(N5CCCC5)CC[C@]4(C)[C@H]3CC[C@]12C (stereo not given in full) | 2.1% (inactive) | -9.1% (inactive) | -29.9% (inactive) | 7.05% (inactive) | -48.8% (inactive) | -55.4% (inactive)
16 | CCOC(=O)C1Oc2ccc([N+](=O)[O-])c3c2C1(O)CCC3 (stereo not given) | 7.2% (inactive) | 1.3% (inactive) | 5.8% (inactive) | 26.6% (inactive) | -8.8% (inactive) | -6.65% (inactive)
17 | CCOP(=O)(OCC)/C(C#N)=C(\C)c1ccco1 | -26.4% (inactive) | -28.9% (inactive) | -15.3% (inactive) | -18.4% (inactive) | -11.6% (inactive) | -1.2% (inactive)
18 | O=[N+]([O-])c1ccc(/C=C/c2ccc(Cl)c(S(=O)(=O)F)c2)c(Cl)c1 | 15.6% (inactive) | -4.95% (inactive) | -1.7% (inactive) | 2.45% (inactive) | 13% (inactive) | -6.3% (inactive)

Row | SMILES | growth inhibition [1] | growth inhibition [2] | growth inhibition [3] | growth inhibition [4] | growth inhibition [5] | growth inhibition [6]
19 | CCCCOC1OCN(C2CCCCC2)CC1(C)C (stereo not given) | 13.5% (inactive) | 28.1% (inactive) | 27.5% (inactive) | 13.7% (inactive) | 36.8% (inactive) | 41.8% (inactive)
20 | CC(=O)OC1(C(C)=O)CC2(c3ccccc3)OC1(c1ccccc1)c1ccccc12 (stereo not given) | -0.55% (inactive) | 12.1% (inactive) | 9% (inactive) | 10.2% (inactive) | -3.9% (inactive) | 7.25% (inactive)
21 | C=C(C)C1C2CC3(C)C4(CO4)C4OC4C3(O)C1C(=O)O2 (stereo not given) | 13.3% (inactive) | -16.4% (inactive) | 14.8% (inactive) | 4.2% (inactive) | 5.35% (inactive) | -47.2% (inactive)
22 | CCCCCCN1C(C)C1C(C)C (stereo not given) | 5.7% (inactive) | 12.2% (inactive) | 2.25% (inactive) | -3.8% (inactive) | -4.15% (inactive) | 1.6% (inactive)
23 | c1ccc2c(c1)-c1ccccc1C1NC21 (stereo not given) | 21.3% (inactive) and 69% (inactive) | 2.3% (inactive) and 47.4% (inactive) | 21.9% (inactive) and 48.2% (inactive) | 10.7% (inactive) and 56.1% (inactive) | 20.5% (inactive) and 98.5% (active) | -50.5% (inactive) and 51.2% (inactive)
24 | Cc1cc(N(CCCl)CCCl)ccc1C=Nc1ccccc1C(=O)O | 27.4% (inactive) | 3.9% (inactive) | 28.4% (inactive) | 16.1% (inactive) | 2.65% (inactive) | 29.1% (inactive)
25 | Cc1cc(C(C)(C)c2cc(C)c(O)c(C)c2)cc(C)c1O | 12.6% (inactive) | -41.1% (inactive) | -6.9% (inactive) | 27.4% (inactive) | -17.6% (inactive) | -12.3% (inactive)
26 | CCOC(=O)C(Br)Br | 20% (inactive) | -2.7% (inactive) | -13.9% (inactive) | 22.2% (inactive) | 23.3% (inactive) | 10.6% (inactive)
27 | COc1ccccc1CC(C)N (stereo not given) | 1.35% (inactive) | -5.6% (inactive) | 8.3% (inactive) | 16% (inactive) | 16.1% (inactive) | 16.3% (inactive)
28 | CC[N+]1(CC)CC[N+](CC)(CC)CC1 | 22.9% (inactive) | -49% (inactive) | 25.8% (inactive) | -9.05% (inactive) | -0.9% (inactive) | 16.4% (inactive)
29 | [Cl][Ni][Cl].[NH-]C1CCCCC1[NH-].[NH-]C1CCCCC1[NH-] (stereo not given) | -22.9% (inactive) | -6.45% (inactive) | 0.85% (inactive) | -18.6% (inactive) | 11.8% (inactive) | -1.85% (inactive)
30 | CCOC(=O)/C(=C\c1ccc(OC)cc1)[Se]c1ccccc1 | 50% (inactive) | -11% (inactive) | 39.5% (inactive) | 13.8% (inactive) | 44.6% (inactive) | 59.9% (inactive)
31 | OP(=S)(OCc1ccccc1)OCc1ccccc1 | 18.9% (inactive) | 19.6% (inactive) | 5.95% (inactive) | -13.8% (inactive) | 17.9% (inactive) | 4.55% (inactive)
32 | O=C1CCCC2C3CC(CN12)C1CCCCN1C3 (stereo not given) | 9.85% (inactive) and 15.7% (inactive) | -18.3% (inactive) and -13.9% (inactive) | -3.4% (inactive) and 6.75% (inactive) | 9.05% (inactive) and 21.3% (inactive) | -11.8% (inactive) and 26.9% (inactive) | -29.3% (inactive) and 32.3% (inactive)
33 | CNC(=O)Oc1cc(OC)ccc1C(=O)c1ccccc1 | 2.45% (inactive) | 6.85% (inactive) | 32.6% (inactive) | -21.6% (inactive) | 5.35% (inactive) | 47% (inactive)
34 | CCOc1ccc(Nc2nc(=O)[nH]c3ccccc23)cc1CN(CCCl)CCCl | 18.7% (inactive) | 0.95% (inactive) | 10.5% (inactive) | -19.4% (inactive) | 1.3% (inactive) | 22.4% (inactive)
35 | CCN1C[C@]2(COC)[C@H](O)C[C@H](OC)[C@]34C1[C@H]([C@H](OC)[C@H]23)[C@]1(OC(C)=O)[C@H]2[C@@H](OC(=O)c3ccccc3)[C@](O)(C[C@H]24)[C@@H](OC)[C@@H]1O | 14.6% (inactive) | -4% (inactive) | 5.8% (inactive) | -6.85% (inactive) | 24.9% (inactive) | -69.3% (inactive)
